In the supplement of paper PMC10849652:
The full data set covers some 8,800 targets. This sample favours those with a hit. About 0.5% of all pairs of compound and target were hits.

Columns and labels:
Experiment in all cases: log2 fold change, soluble protein after heating vs DMSO (PISA); higher = thermal stabilisation; K562 lysate, 10 uM; active = over 0.2 and 3.5 SD of the protein, either way, in both replicates (recomputed)
ibrutinib = compound: C=CC(=O)N1CCC[C@@H](n2nc(-c3ccc(Oc4ccccc4)cc3)c3c(N)ncnc32)C1 [ibrutinib]
How it was run: (§1)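 To prepare the extract, K562 pellets were dounce-homogenised in PBS pH 7.4 with 1 mM MgCl2, giving crude material at 1 mg/mL protein. This was treated with 10 μM compound for 30 min, then heated in aliquots for 3 min over 48°C-58°C before pooling and addition of NP-40 to 0.5% at 4°C. Centrifugation at 21,000xg for 90 min left soluble protein in the supernatant, which TMTpro 16plex LC-MS/MS quantified with equalised channel sums. Results are log-two fold changes in thermal stability compared with solvent controls, from duplicates.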

[1] = compound: CC(=O)c1cnc2ccc(-c3cc(Cl)c(O)c(Cl)c3)nc2c1N[C@H]1CC[C@H](CN(C)C)CC1
How it was run: as §1

ralimetinib = compound: CC(C)(C)Cn1c(N)nc2ccc(-c3[nH]c(C(C)(C)C)nc3-c3ccc(F)cc3)nc21 [ralimetinib]
How it was run: as §1

[2] = compound: CC(C)(O)CC(=O)NCCn1ccc2ncnc(Nc3ccc(Oc4cccc(C(F)(F)F)c4)c(Cl)c3)c21
How it was run: as §1

[3] = compound: CC(C)C1=C2N=C(C=C(N2N=C1)NCC3=CC=CC=C3)NCCCCCCN
How it was run: as §1

[4] = compound: CC1=C(C(CC(=O)N1)C2=CC=C(C=C2)C(F)(F)F)C(=O)NC3=C(C=C4C(=C3)C=NN4)F
How it was run: as §1

[5] = compound: CC1=C(C2=C(C=C1)C(=O)C3=CC=CC=C3N2CCCN)C
How it was run: as §1

[6] = compound: CC1=C(C=C(C=C1)NC(=O)C2=CC(=CC=C2)C(C)(C)C#N)NC3=CC4=C(C=C3)N=CN(C4=O)C
How it was run: as §1

[7] = compound: CC1=C(C=C(C=C1)NC(=O)C2=CC(=CC=C2)N(C)C)NC(=O)C3=CC=C(C=C3)O
How it was run: as §1

[8] = compound: CC1=CC=C(C=C1)SC2=C3C=C(SC3=CN=C2)C(=O)N
How it was run: as §1

vemurafenib = compound: CCCS(=O)(=O)Nc1ccc(F)c(C(=O)c2c[nH]c3ncc(-c4ccc(Cl)cc4)cc23)c1F [vemurafenib]
How it was run: as §1

[9] = compound: CCCS(=O)(=O)Nc1ccc(F)c(C(=O)c2c[nH]c3ncc(Cl)cc23)c1F
How it was run: as §1

barasertib = compound: CCN(CCCOc1ccc2c(Nc3cc(CC(=O)Nc4cccc(F)c4)[nH]n3)ncnc2c1)CCOP(=O)(O)O [barasertib]
How it was run: as §1

[10] = compound: CC[C@@H]1C(=O)N(C)c2cnc(Nc3ccc(C(=O)NC4CCN(C)CC4)cc3OC)nc2N1C1CCCC1
How it was run: as §1

volasertib = compound: CC[C@@H]1C(=O)N(C)c2cnc(Nc3ccc(C(=O)N[C@H]4CC[C@H](N5CCN(CC6CC6)CC5)CC4)cc3OC)nc2N1C(C)C [volasertib]
How it was run: as §1

[11] = compound: CCn1c(C(=O)N(C2CC2)C2CC2)cc2c3c(ncn3C)c(Nc3cc(C)n(C)n3)nc21
How it was run: as §1

[12] = compound: CCn1cc(-c2ccnc3[nH]c(-c4cccc(CN(C)C)c4)cc23)c(-c2ccc(NC(=O)N(C)C)cc2)n1
How it was run: as §1

[13] = compound: CN1CCC(CNc2ccc3ncc(-c4cccc(OC(F)(F)F)c4)n3n2)CC1
How it was run: as §1

saracatinib = compound: CN1CCN(CCOc2cc(OC3CCOCC3)c3c(Nc4c(Cl)ccc5c4OCO5)ncnc3c2)CC1 [saracatinib]
How it was run: as §1

sotrastaurin = compound: CN1CCN(c2nc(C3=C(c4c[nH]c5ccccc45)C(=O)NC3=O)c3ccccc3n2)CC1 [sotrastaurin]
How it was run: as §1

Measured: log2 fold change

MBOAT2 (UniProt Q6ZWT7)
Chain of UniProt Q6ZWT7 (Q6ZWT7 whole entry, looked up): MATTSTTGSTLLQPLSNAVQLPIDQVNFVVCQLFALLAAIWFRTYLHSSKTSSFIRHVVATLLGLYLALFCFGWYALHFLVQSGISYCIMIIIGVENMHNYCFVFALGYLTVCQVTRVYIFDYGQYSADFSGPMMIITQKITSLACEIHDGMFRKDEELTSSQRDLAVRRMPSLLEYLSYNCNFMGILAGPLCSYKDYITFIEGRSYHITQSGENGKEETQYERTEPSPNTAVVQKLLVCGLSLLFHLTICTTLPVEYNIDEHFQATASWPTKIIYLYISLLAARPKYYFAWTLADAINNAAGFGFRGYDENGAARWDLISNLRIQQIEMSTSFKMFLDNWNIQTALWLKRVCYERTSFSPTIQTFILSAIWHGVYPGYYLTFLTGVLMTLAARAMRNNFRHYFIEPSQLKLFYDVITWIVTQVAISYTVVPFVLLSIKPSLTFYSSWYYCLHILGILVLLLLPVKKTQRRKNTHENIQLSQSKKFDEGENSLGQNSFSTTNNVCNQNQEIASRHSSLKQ
inactive: ibrutinib -0.092 | [1] -0.039 | ralimetinib 0.137 | [2] 0.047 | [3] -0.047 | [4] 0.034 | [5] 0.031 | [6] 0.008 | [7] -0.117 | [8] 0.096 | vemurafenib 0.02 | [9] -0.01 | barasertib 0.121 | [10] 0.159 | volasertib -0.103 | [11] -0.015 | [12] -0.251 | [13] 0.026 | saracatinib 0.045 | sotrastaurin 0.284

LARP4B (UniProt Q92615)
Chain of UniProt Q92615 (Q92615 whole entry, looked up): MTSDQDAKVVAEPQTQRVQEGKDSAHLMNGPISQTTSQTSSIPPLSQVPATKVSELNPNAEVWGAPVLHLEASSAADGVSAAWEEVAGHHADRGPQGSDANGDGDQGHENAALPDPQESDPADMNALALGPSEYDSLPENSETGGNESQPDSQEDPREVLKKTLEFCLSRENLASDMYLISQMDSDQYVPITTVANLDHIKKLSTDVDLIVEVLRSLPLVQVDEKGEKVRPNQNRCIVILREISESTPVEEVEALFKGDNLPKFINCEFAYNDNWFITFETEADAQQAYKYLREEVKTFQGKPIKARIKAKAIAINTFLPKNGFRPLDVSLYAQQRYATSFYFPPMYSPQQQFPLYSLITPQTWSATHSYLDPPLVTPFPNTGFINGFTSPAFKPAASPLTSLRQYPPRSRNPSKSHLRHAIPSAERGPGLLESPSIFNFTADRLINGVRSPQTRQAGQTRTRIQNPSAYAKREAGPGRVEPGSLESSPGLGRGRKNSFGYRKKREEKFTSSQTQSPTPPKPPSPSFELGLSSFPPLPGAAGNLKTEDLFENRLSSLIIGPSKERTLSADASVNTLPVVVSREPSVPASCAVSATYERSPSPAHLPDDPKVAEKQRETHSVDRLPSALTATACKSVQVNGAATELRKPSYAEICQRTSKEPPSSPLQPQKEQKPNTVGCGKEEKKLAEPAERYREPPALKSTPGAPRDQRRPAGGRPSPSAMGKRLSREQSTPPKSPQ
inactive: ibrutinib 0 | [1] 0.005 | ralimetinib 0.055 | [2] 0.069 | [3] -0.02 | [4] -0.006 | [5] 0.03 | [6] -0.094 | [7] 0.037 | [8] 0.014 | vemurafenib -0.014 | [9] 0.011 | barasertib -0.033 | [10] -0.029 | volasertib -0.042 | [11] 0.08 | [12] -0.116 | [13] 0.038 | saracatinib 0.011 | sotrastaurin -0.019

MORC3 (UniProt Q14149)
Chain of UniProt Q14149 (Q14149 whole entry, looked up): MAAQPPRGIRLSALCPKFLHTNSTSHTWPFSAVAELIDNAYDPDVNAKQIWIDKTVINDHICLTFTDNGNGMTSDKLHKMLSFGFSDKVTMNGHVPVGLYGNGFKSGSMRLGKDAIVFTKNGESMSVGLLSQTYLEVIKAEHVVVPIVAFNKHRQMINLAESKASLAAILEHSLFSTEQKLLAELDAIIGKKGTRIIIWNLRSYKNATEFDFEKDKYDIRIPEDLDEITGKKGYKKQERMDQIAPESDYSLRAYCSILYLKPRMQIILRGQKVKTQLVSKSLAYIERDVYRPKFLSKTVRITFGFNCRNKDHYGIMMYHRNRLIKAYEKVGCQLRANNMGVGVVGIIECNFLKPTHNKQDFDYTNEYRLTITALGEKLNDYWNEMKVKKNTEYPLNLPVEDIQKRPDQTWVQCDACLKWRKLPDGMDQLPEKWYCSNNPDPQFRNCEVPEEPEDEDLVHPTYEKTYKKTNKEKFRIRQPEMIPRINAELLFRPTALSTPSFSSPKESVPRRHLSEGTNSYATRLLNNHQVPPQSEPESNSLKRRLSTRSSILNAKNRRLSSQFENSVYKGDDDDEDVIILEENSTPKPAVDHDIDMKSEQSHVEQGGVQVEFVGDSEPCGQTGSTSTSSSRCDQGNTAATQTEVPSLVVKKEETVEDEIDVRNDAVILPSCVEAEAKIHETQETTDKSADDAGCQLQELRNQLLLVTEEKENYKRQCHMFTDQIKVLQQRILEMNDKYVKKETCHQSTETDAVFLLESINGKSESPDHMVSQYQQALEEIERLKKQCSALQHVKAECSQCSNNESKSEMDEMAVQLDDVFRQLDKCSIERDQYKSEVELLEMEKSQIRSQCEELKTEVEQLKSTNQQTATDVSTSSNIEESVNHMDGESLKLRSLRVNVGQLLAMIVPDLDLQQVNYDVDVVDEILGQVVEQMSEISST
inactive: ibrutinib 0.004 | [1] -0.023 | ralimetinib 0.021 | [2] 0.013 | [3] -0.007 | [4] 0.007 | [5] -0.032 | [6] -0.021 | [7] 0.021 | [8] -0.027 | vemurafenib 0.025 | [9] 0.01 | barasertib 0.019 | [10] -0.03 | volasertib -0.077 | [11] 0.007 | [12] -0.007 | [13] -0.055 | saracatinib 0.004 | sotrastaurin 0.006

KIFC1 (UniProt Q9BW19)
Chain of UniProt Q9BW19 (Q9BW19 whole entry, looked up): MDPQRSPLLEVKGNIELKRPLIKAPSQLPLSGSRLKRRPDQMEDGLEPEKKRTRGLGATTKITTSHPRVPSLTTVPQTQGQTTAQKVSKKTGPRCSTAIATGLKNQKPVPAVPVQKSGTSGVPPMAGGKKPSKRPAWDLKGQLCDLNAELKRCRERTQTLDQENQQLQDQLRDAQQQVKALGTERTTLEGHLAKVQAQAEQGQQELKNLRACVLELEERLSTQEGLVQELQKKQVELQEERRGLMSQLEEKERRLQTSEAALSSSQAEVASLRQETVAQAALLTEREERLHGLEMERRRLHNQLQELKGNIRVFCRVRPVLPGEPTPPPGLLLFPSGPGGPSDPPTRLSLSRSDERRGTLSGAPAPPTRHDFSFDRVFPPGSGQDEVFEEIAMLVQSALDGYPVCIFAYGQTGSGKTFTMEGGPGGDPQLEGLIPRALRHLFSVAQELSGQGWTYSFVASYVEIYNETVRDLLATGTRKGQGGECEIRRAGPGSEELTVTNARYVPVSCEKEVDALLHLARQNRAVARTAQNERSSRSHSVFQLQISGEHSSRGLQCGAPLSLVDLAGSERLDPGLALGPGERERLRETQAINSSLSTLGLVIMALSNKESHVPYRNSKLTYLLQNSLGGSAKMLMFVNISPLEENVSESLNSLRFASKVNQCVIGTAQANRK
inactive: ibrutinib 0.021 | [1] -0.002 | ralimetinib -0.025 | [2] 0.007 | [3] -0.012 | [4] -0.009 | [5] 0.004 | [6] 0.002 | [7] 0.011 | [8] 0.002 | vemurafenib -0.008 | [9] 0.037 | barasertib 0.002 | [10] 0.006 | volasertib -0.084 | [11] -0.031 | [12] -0.045 | [13] -0.031 | saracatinib 0.021 | sotrastaurin 0.071

LRWD1 (UniProt Q9UFC0)
inactive: ibrutinib 0.082 | [1] -0.009 | ralimetinib 0.004 | [2] 0 | [3] 0.035 | [4] 0.015 | [5] -0.004 | [6] 0 | [7] 0.032 | [8] 0.04 | vemurafenib 0.009 | [9] -0.013 | barasertib -0.021 | [10] -0.016 | volasertib -0.017 | [11] 0.023 | [12] -0.003 | [13] 0.036 | saracatinib 0.025 | sotrastaurin 0.03

MAP2K2 (UniProt P36507)
Chain of UniProt P36507 (P36507 whole entry, looked up): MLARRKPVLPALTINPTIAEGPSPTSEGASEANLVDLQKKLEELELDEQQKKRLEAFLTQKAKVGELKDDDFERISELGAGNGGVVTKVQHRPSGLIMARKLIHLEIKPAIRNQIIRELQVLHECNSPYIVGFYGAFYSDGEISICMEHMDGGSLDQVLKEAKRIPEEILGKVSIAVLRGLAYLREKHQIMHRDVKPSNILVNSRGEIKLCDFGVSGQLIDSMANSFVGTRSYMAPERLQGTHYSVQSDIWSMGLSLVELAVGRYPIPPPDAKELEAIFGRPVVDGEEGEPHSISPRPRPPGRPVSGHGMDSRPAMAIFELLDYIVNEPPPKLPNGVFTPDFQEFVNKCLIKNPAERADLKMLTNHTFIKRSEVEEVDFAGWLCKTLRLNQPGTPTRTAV
inactive: ibrutinib 0.239 | ralimetinib -0.052 | [2] 0.173 | [3] -0.007 | [4] -0.009 | [5] -0.033 | [6] -0.017 | [7] 0.013 | [8] -0.014 | vemurafenib 0.224 | [9] 0.184 | barasertib 0.026 | [10] -0.076 | volasertib -0.089 | [11] 0.008 | [12] 0.252 | [13] -0.047 | saracatinib 0.093 | sotrastaurin -0.002
active: [1] 0.443

MAP2K4 isoform 2 (UniProt P45985)
Chain of UniProt P45985 (P45985 whole entry, looked up): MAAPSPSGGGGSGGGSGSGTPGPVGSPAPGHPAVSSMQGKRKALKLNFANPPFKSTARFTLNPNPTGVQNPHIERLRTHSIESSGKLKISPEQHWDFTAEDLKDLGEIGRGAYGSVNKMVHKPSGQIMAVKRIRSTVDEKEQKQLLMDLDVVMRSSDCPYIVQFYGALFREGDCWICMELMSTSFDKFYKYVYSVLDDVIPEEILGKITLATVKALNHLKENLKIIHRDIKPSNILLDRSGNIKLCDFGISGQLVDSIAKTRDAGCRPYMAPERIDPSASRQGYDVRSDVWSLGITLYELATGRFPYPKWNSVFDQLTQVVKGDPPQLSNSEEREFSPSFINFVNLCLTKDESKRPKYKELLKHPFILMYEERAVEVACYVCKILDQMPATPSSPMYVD
inactive: ibrutinib 0.051 | [1] 0.316 | ralimetinib -0.029 | [2] -0.015 | [3] 0.042 | [4] -0.008 | [5] 0.006 | [6] -0.055 | [7] 0.033 | [8] -0.045 | [9] 0.243 | barasertib 0.09 | [10] -0.127 | volasertib -0.01 | [11] 0.04 | [13] -0.063 | saracatinib -0.063 | sotrastaurin 0.002
active: vemurafenib 0.601 | [12] 0.936

MED16 (UniProt Q9Y2X0)
Chain of UniProt Q9Y2X0 (Q9Y2X0 whole entry, looked up): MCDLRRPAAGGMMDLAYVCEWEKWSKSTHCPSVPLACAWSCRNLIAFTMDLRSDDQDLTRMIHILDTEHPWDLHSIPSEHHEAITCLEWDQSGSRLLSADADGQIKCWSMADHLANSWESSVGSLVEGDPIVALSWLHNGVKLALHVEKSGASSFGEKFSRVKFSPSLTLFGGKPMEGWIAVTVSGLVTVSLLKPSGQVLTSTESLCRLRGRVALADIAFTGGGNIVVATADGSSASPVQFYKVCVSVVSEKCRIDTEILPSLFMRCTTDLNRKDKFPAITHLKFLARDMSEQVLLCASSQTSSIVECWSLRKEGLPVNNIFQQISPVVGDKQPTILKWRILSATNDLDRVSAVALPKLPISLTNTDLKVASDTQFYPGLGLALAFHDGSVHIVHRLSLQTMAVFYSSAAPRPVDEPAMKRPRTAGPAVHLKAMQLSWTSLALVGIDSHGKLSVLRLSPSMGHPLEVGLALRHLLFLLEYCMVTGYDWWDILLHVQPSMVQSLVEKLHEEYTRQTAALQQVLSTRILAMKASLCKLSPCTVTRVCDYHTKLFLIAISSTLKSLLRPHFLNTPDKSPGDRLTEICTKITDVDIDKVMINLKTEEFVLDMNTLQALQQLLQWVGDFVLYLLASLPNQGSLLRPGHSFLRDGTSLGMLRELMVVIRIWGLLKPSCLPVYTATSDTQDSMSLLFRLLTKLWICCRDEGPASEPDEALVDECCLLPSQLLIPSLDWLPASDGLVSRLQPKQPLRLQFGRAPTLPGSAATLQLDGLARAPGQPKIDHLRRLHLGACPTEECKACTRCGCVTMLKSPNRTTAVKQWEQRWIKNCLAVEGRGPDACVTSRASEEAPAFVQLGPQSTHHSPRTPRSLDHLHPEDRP
inactive: ibrutinib -0.113 | [1] -0.012 | ralimetinib 0.057 | [2] 0.046 | [3] -0.014 | [4] 0.021 | [5] -0.01 | [6] -0.038 | [7] -0.018 | [8] 0.005 | vemurafenib -0.059 | [9] 0.008 | barasertib -0.113 | [10] -0.04 | volasertib -0.036 | [11] 0.056 | [12] 0.177 | [13] -0.189 | saracatinib -0.014 | sotrastaurin -0.018
